# Test results reported in the supplement of paper PMC4466140.
# Columns and labels:
# Test in all cases: SPOT peptide array binding signal intensity (averaged, normalized) (arbitrary units (background-subtracted, floor 0; scale differs between SH3 domains)); higher = stronger binding of the SH3 domain to the peptide
# SpBzz1-D2 = target: SpBzz1-D2
# How it was run: (§1)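 The binding signal is the normalized, background-subtracted spot intensity averaged over replicates; its arbitrary units differ between domains. It was obtained by incubating 10 μg/ml GST-fused SH3 domains from four yeast species overnight at 4°C in TBS-based blocking buffer on cellulose membranes with synthetic 15-mer peptides, cysteines replaced by serines, then detecting with anti-GST antibody, HRP anti-mouse secondary and luminol.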
# SpCyk3 = target: SpCyk3
# How it was run: as §1
# SpHof1 = target: SpHof1
# How it was run: as §1
# SpHof1-2 = target: SpHof1-2
# How it was run: as §1
# SpHof1-3 = target: SpHof1-3
# How it was run: as §1
# SpHse1 = target: SpHse1
# How it was run: as §1
# SpLsb1 = target: SpLsb1
# How it was run: as §1
# SpLsb4 = target: SpLsb4
# How it was run: as §1
# SpMyo1 = target: SpMyo1
# How it was run: as §1
# SpNbp2 = target: SpNbp2
# How it was run: as §1
# SpPex13 = target: SpPex13
# How it was run: as §1
# SpRvs167 = target: SpRvs167
# How it was run: as §1
# SpSla1-D1-D2 = target: SpSla1-D1-D2
# How it was run: as §1
# SpSla1-D3 = target: SpSla1-D3
# How it was run: as §1
# AgAbp1 = target: AgAbp1
# How it was run: as §1
# AgBbc1 = target: AgBbc1
# How it was run: as §1
# AgBem1-D1 = target: AgBem1-D1
# How it was run: as §1
# AgBzz1-D1 = target: AgBzz1-D1
# How it was run: as §1
# AgBzz1-D2 = target: AgBzz1-D2
# How it was run: as §1
# AgCyk3 = target: AgCyk3
# How it was run: as §1
# AgFus1 = target: AgFus1
# How it was run: as §1
# AgHof1 = target: AgHof1
# How it was run: as §1
# AgHse1 = target: AgHse1
# How it was run: as §1
# AgLsb1 = target: AgLsb1
# How it was run: as §1
# AgLsb4 = target: AgLsb4
# How it was run: as §1
# AgMyo5 = target: AgMyo5
# How it was run: as §1
# AgNbp2 = target: AgNbp2
# How it was run: as §1
# AgRvs167 = target: AgRvs167
# How it was run: as §1
# AgSho1 = target: AgSho1
# How it was run: as §1
# AgSla1-D1-D2 = target: AgSla1-D1-D2
# How it was run: as §1
# AgSla1-D3 = target: AgSla1-D3
# How it was run: as §1
# CaAbp1-D1 = target: CaAbp1-D1
# How it was run: as §1
# CaAbp1-D2 = target: CaAbp1-D2
# How it was run: as §1
# CaBbc1 = target: CaBbc1
# How it was run: as §1
# CaBem1-D1 = target: CaBem1-D1
# How it was run: as §1
# CaBzz1-D1 = target: CaBzz1-D1
# How it was run: as §1
# CaBzz1-D2 = target: CaBzz1-D2
# How it was run: as §1
# CaCyk3 = target: CaCyk3
# How it was run: as §1
# CaFus1 = target: CaFus1
# How it was run: as §1
# CaHof1 = target: CaHof1
# How it was run: as §1
# CaHse1 = target: CaHse1
# How it was run: as §1
# CaLsb1 = target: CaLsb1
# How it was run: as §1
# CaLsb4 = target: CaLsb4
# How it was run: as §1
# CaMyo5 = target: CaMyo5
# How it was run: as §1
# CaNbp2 = target: CaNbp2
# How it was run: as §1
# CaRvs167 = target: CaRvs167
# How it was run: as §1
# CaRvs167-3 = target: CaRvs167-3
# How it was run: as §1
# CaSho1 = target: CaSho1
# How it was run: as §1
# CaSla1-D1-D2 = target: CaSla1-D1-D2
# How it was run: as §1
# CaSla1-D3 = target: CaSla1-D3
# How it was run: as §1
# ScAbp1 = target: ScAbp1
# How it was run: as §1
# ScBbc1 = target: ScBbc1
# How it was run: as §1
# ScBem1-D1 = target: ScBem1-D1
# How it was run: as §1
# ScBzz1-D1 = target: ScBzz1-D1
# How it was run: as §1
# ScBzz1-D2 = target: ScBzz1-D2
# How it was run: as §1
# ScCyk3 = target: ScCyk3
# How it was run: as §1
# ScFus1 = target: ScFus1
# How it was run: as §1
# ScHof1 = target: ScHof1
# How it was run: as §1
# ScHse1 = target: ScHse1
# How it was run: as §1
# ScLsb1 = target: ScLsb1
# How it was run: as §1
# ScLsb2 = target: ScLsb2
# How it was run: as §1
# ScLsb3 = target: ScLsb3
# How it was run: as §1
# ScLsb4 = target: ScLsb4
# How it was run: as §1
# ScMyo3 = target: ScMyo3
# How it was run: as §1
# ScMyo5 = target: ScMyo5
# How it was run: as §1
# ScNbp2 = target: ScNbp2
# How it was run: as §1
# ScPex13 = target: ScPex13
# How it was run: as §1
# ScRvs167 = target: ScRvs167
# How it was run: as §1
# ScSho1 = target: ScSho1
# How it was run: as §1
# ScSla1-D1-D2 = target: ScSla1-D1-D2
# How it was run: as §1
# ScSla1-D3 = target: ScSla1-D3
# How it was run: as §1
# SpAbp1-D1 = target: SpAbp1-D1
# How it was run: as §1
# SpBbc1 = target: SpBbc1
# How it was run: as §1
# SpBzz1-D1 = target: SpBzz1-D1
# How it was run: as §1
binder,measurement,setting,value
NENKKLPPAPTVFGL,SPOT peptide array binding signal intensity,SpBzz1-D2,0.25
same,SPOT peptide array binding signal intensity,SpCyk3,2.5
same,SPOT peptide array binding signal intensity,SpHof1,49.8
same,SPOT peptide array binding signal intensity,SpHof1-2,344
same,SPOT peptide array binding signal intensity,SpHof1-3,166
same,SPOT peptide array binding signal intensity,SpHse1,71.8
same,SPOT peptide array binding signal intensity,SpLsb1,0.5
same,SPOT peptide array binding signal intensity,SpLsb4,≤ 0
same,SPOT peptide array binding signal intensity,SpMyo1,≤ 0
same,SPOT peptide array binding signal intensity,SpNbp2,≤ 0
same,SPOT peptide array binding signal intensity,SpPex13,≤ 0
same,SPOT peptide array binding signal intensity,SpRvs167,0.333
same,SPOT peptide array binding signal intensity,SpSla1-D1-D2,8
same,SPOT peptide array binding signal intensity,SpSla1-D3,1.5
EEEEEHPPLPARRKS,SPOT peptide array binding signal intensity,AgAbp1,≤ 0
same,SPOT peptide array binding signal intensity,AgBbc1,23.2
same,SPOT peptide array binding signal intensity,AgBem1-D1,≤ 0
same,SPOT peptide array binding signal intensity,AgBzz1-D1,9
same,SPOT peptide array binding signal intensity,AgBzz1-D2,27.5
same,SPOT peptide array binding signal intensity,AgCyk3,≤ 0
same,SPOT peptide array binding signal intensity,AgFus1,≤ 0
same,SPOT peptide array binding signal intensity,AgHof1,3
same,SPOT peptide array binding signal intensity,AgHse1,3.5
same,SPOT peptide array binding signal intensity,AgLsb1,20.5
same,SPOT peptide array binding signal intensity,AgLsb4,7880
same,SPOT peptide array binding signal intensity,AgMyo5,0.5
same,SPOT peptide array binding signal intensity,AgNbp2,≤ 0
same,SPOT peptide array binding signal intensity,AgRvs167,61
same,SPOT peptide array binding signal intensity,AgSho1,8
same,SPOT peptide array binding signal intensity,AgSla1-D1-D2,4.5
same,SPOT peptide array binding signal intensity,AgSla1-D3,≤ 0
same,SPOT peptide array binding signal intensity,CaAbp1-D1,8.5
same,SPOT peptide array binding signal intensity,CaAbp1-D2,≤ 0
same,SPOT peptide array binding signal intensity,CaBbc1,50.5
same,SPOT peptide array binding signal intensity,CaBem1-D1,≤ 0
same,SPOT peptide array binding signal intensity,CaBzz1-D1,≤ 0
same,SPOT peptide array binding signal intensity,CaBzz1-D2,≤ 0
same,SPOT peptide array binding signal intensity,CaCyk3,≤ 0
same,SPOT peptide array binding signal intensity,CaFus1,9.5
same,SPOT peptide array binding signal intensity,CaHof1,8.5
same,SPOT peptide array binding signal intensity,CaHse1,13
same,SPOT peptide array binding signal intensity,CaLsb1,10.8
same,SPOT peptide array binding signal intensity,CaLsb4,5520
same,SPOT peptide array binding signal intensity,CaMyo5,1.75
same,SPOT peptide array binding signal intensity,CaNbp2,≤ 0
same,SPOT peptide array binding signal intensity,CaRvs167,408
same,SPOT peptide array binding signal intensity,CaRvs167-3,6.5
same,SPOT peptide array binding signal intensity,CaSho1,≤ 0
same,SPOT peptide array binding signal intensity,CaSla1-D1-D2,≤ 0
same,SPOT peptide array binding signal intensity,CaSla1-D3,≤ 0
same,SPOT peptide array binding signal intensity,ScAbp1,≤ 0
same,SPOT peptide array binding signal intensity,ScBbc1,6.25
same,SPOT peptide array binding signal intensity,ScBem1-D1,0.5
same,SPOT peptide array binding signal intensity,ScBzz1-D1,16
same,SPOT peptide array binding signal intensity,ScBzz1-D2,27.5
same,SPOT peptide array binding signal intensity,ScCyk3,≤ 0
same,SPOT peptide array binding signal intensity,ScFus1,4
same,SPOT peptide array binding signal intensity,ScHof1,4.25
same,SPOT peptide array binding signal intensity,ScHse1,≤ 0
same,SPOT peptide array binding signal intensity,ScLsb1,444
same,SPOT peptide array binding signal intensity,ScLsb2,17
same,SPOT peptide array binding signal intensity,ScLsb3,9930
same,SPOT peptide array binding signal intensity,ScLsb4,3690
same,SPOT peptide array binding signal intensity,ScMyo3,≤ 0
same,SPOT peptide array binding signal intensity,ScMyo5,≤ 0
same,SPOT peptide array binding signal intensity,ScNbp2,≤ 0
same,SPOT peptide array binding signal intensity,ScPex13,656
same,SPOT peptide array binding signal intensity,ScRvs167,1940
same,SPOT peptide array binding signal intensity,ScSho1,≤ 0
same,SPOT peptide array binding signal intensity,ScSla1-D1-D2,102
same,SPOT peptide array binding signal intensity,ScSla1-D3,≤ 0
same,SPOT peptide array binding signal intensity,SpAbp1-D1,≤ 0
same,SPOT peptide array binding signal intensity,SpBbc1,1.5
same,SPOT peptide array binding signal intensity,SpBzz1-D1,17
same,SPOT peptide array binding signal intensity,SpBzz1-D2,2
same,SPOT peptide array binding signal intensity,SpCyk3,≤ 0
same,SPOT peptide array binding signal intensity,SpHof1,0.5
same,SPOT peptide array binding signal intensity,SpHof1-2,1
same,SPOT peptide array binding signal intensity,SpHof1-3,1
same,SPOT peptide array binding signal intensity,SpHse1,1
same,SPOT peptide array binding signal intensity,SpLsb1,10
same,SPOT peptide array binding signal intensity,SpLsb4,7640
same,SPOT peptide array binding signal intensity,SpMyo1,≤ 0
same,SPOT peptide array binding signal intensity,SpNbp2,3.5
same,SPOT peptide array binding signal intensity,SpPex13,≤ 0
same,SPOT peptide array binding signal intensity,SpRvs167,1510
same,SPOT peptide array binding signal intensity,SpSla1-D1-D2,≤ 0
same,SPOT peptide array binding signal intensity,SpSla1-D3,5
